# In publication PMC8384837, “Expanding the binding specificity for RNA recognition by a PUF domain”:
# Substitutions are numbered along the chain they refer to.
# How the values were obtained:
# Assay in all cases: yeast three-hybrid, YBZ-1, SC-Leu-His + 0.5 mM 3-AT, 4 days
# Settings in all cases: tags: N-Gal4 AD-HA kept; label: inside an RPR1-promoter hybrid RNA with tandem MS2 sites; ssRNA
# [1] = biological target: PUM1 PUF domain R3-PFV (Homo sapiens, UniProt Q14671 828-1176, C935P;R936F;Q939V)
# Summary of the method: (§1)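 Matching RNA elements and Pumilio-1 PUF domain libraries, randomized at the three base-contacting residues of every repeat, were co-expressed from a centromeric plasmid in strain YBZ-1 (LexA–MS2 coat fusion, HIS3 reporter). The repeat regions were PCR-amplified and Illumina-sequenced from cells grown four days on SC-Leu (input) or SC-Leu-His + 0.5 mM 3-AT (selection). The interaction score is the log change in variant frequency from input to selection. It is computed in log2, with a pseudocount of 1 for absent variants.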
# [2] = biological target: T1, PUM1 PUF domain R6-NWV (Homo sapiens, UniProt Q14671 828-1176, Y1044W;Q1047V)
# T1 sequence: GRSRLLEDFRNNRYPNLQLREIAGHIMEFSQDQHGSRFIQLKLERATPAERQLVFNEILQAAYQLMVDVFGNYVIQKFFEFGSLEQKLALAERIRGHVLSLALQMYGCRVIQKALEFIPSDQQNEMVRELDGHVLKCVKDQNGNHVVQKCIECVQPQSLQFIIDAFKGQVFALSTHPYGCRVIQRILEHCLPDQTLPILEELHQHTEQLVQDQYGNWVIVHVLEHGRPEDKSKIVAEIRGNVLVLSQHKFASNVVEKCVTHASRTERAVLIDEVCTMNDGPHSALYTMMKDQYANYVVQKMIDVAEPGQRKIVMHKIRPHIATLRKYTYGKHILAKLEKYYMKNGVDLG
# Summary of the method: as §1
# [3] = biological target: PUM1 PUF domain R4-VPC (Homo sapiens, UniProt Q14671 828-1176, N971V;H972P;Q975C)
# Summary of the method: as §1
# [4] = biological target: PUM1 PUF domain R4-TPN (Homo sapiens, UniProt Q14671 828-1176, N971T;H972P;Q975N)
# Summary of the method: as §1
# [5] = biological target: PUM1 PUF domain R7-ISG (Homo sapiens, UniProt Q14671 828-1176, S1079I;N1080S;E1083G)
# Summary of the method: as §1
# [6] = biological target: PUM1 PUF domain R7-RAR (Homo sapiens, UniProt Q14671 828-1176, S1079R;N1080A;E1083R)
# Summary of the method: as §1
# [7] = biological target: PUM1 PUF domain R8-KFY (Homo sapiens, UniProt Q14671 828-1176, N1122K;Y1123F;Q1126Y)
# Summary of the method: as §1
# [8] = biological target: PUM1 PUF domain R5-DWW (Homo sapiens, UniProt Q14671 828-1176, C1007D;R1008W;Q1011W)
# Summary of the method: as §1
# [9] = biological target: PUM1 PUF domain R1-TRR (Homo sapiens, UniProt Q14671 828-1176, S863T;Q867R)
# Summary of the method: as §1
# [10] = biological target: PUM1 PUF domain R4-WGM (Homo sapiens, UniProt Q14671 828-1176, N971W;H972G;Q975M)
# Summary of the method: as §1
# [11] = biological target: PUM1 PUF domain R4-WSH (Homo sapiens, UniProt Q14671 828-1176, N971W;H972S;Q975H)
# Summary of the method: as §1
# [12] = biological target: PUM1 PUF domain R2-RVT (Homo sapiens, UniProt Q14671 828-1176, N899R;Y900V;Q903T)
# Summary of the method: as §1
# [13] = biological target: PUM1 PUF domain R3-SRF (Homo sapiens, UniProt Q14671 828-1176, C935S;Q939F)
# Summary of the method: as §1
# [14] = biological target: PUM1 PUF domain R3-FYS (Homo sapiens, UniProt Q14671 828-1176, C935F;R936Y;Q939S)
# Summary of the method: as §1
# [15] = biological target: PUM1 PUF domain R2-NWP (Homo sapiens, UniProt Q14671 828-1176, Y900W;Q903P)
# Summary of the method: as §1
# [16] = biological target: T2, PUM1 PUF domain R6-IFQ (Homo sapiens, UniProt Q14671 828-1176, N1043I;Y1044F)
# T2 sequence: T1 sequence with N216I, W217F, V220Q
# Summary of the method: as §1
# [17] = biological target: PUM1 PUF domain R8-MHK (Homo sapiens, UniProt Q14671 828-1176, N1122M;Y1123H;Q1126K)
# Summary of the method: as §1
# [18] = biological target: PUM1 PUF domain R5-KRK (Homo sapiens, UniProt Q14671 828-1176, C1007K;Q1011K)
# Summary of the method: as §1
# [19] = biological target: PUM1 PUF domain R5-KVE (Homo sapiens, UniProt Q14671 828-1176, C1007K;R1008V;Q1011E)
# Summary of the method: as §1
# [20] = biological target: PUM1 PUF domain R5-RST (Homo sapiens, UniProt Q14671 828-1176, C1007R;R1008S;Q1011T)
# Summary of the method: as §1
# PUM1 PUF domain R4-TPN, sequence (Q14671 828-1176 N971T/H972P/Q975N): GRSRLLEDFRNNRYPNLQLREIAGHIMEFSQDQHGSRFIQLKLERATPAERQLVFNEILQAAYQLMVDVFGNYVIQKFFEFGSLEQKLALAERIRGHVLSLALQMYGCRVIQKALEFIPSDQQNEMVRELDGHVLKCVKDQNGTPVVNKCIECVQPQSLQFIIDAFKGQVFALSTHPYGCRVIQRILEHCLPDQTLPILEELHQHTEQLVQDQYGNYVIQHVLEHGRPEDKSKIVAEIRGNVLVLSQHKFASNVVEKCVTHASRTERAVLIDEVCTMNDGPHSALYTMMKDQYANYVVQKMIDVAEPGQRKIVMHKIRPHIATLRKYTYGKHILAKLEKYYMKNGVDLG
sequence,measurement,setting,value
GGCUAGAACUAGUGGAUCCCCCGGCGCCCGGCGGCUCGAGCCCGGGUAAGUGUAAUUAGUCUGCAUGCCGCCGGGCGCCAUGCCUGCAGGUCGACUCUAGAAAACAUG,binding signal,[1],2.52 log2 enrichment (interaction score)
GGCUAGAACUAGUGGAUCCCCCGGCGCCCGGCGGCUCGAGCCCGGGUAAGUGAAAAUAGUCUGCAUGCCGCCGGGCGCCAUGCCUGCAGGUCGACUCUAGAAAACAUG,binding signal,[2],3.35 log2 enrichment (interaction score)
GGCUAGAACUAGUGGAUCCCCCGGCGCCCGGCGGCUCGAGCCCGGGUAAGUGUACAUAGUCUGCAUGCCGCCGGGCGCCAUGCCUGCAGGUCGACUCUAGAAAACAUG,binding signal,[3],3.7 log2 enrichment (interaction score)
same,binding signal,[4],4.27 log2 enrichment (interaction score)
GGCUAGAACUAGUGGAUCCCCCGGCGCCCGGCGGCUCGAGCCCGGGUAAGUUUAAAUAGUCUGCAUGCCGCCGGGCGCCAUGCCUGCAGGUCGACUCUAGAAAACAUG,binding signal,[5],5.55 log2 enrichment (interaction score)
same,binding signal,[6],4.56 log2 enrichment (interaction score)
GGCUAGAACUAGUGGAUCCCCCGGCGCCCGGCGGCUCGAGCCCGGGUAAGCGUAAAUAGUCUGCAUGCCGCCGGGCGCCAUGCCUGCAGGUCGACUCUAGAAAACAUG,binding signal,[7],2.74 log2 enrichment (interaction score)
GGCUAGAACUAGUGGAUCCCCCGGCGCCCGGCGGCUCGAGCCCGGGUAAGUCUAAAUAGUCUGCAUGCCGCCGGGCGCCAUGCCUGCAGGUCGACUCUAGAAAACAUG,binding signal,[6],1.83 log2 enrichment (interaction score)
GGCUAGAACUAGUGGAUCCCCCGGCGCCCGGCGGCUCGAGCCCGGGUAAGUGUGAAUAGUCUGCAUGCCGCCGGGCGCCAUGCCUGCAGGUCGACUCUAGAAAACAUG,binding signal,[8],5.08 log2 enrichment (interaction score)
GGCUAGAACUAGUGGAUCCCCCGGCGCCCGGCGGCUCGAGCCCGGGUAAGUGUAAAUUGUCUGCAUGCCGCCGGGCGCCAUGCCUGCAGGUCGACUCUAGAAAACAUG,binding signal,[9],3.12 log2 enrichment (interaction score)
GGCUAGAACUAGUGGAUCCCCCGGCGCCCGGCGGCUCGAGCCCGGGUAAGUGUAUAUAGUCUGCAUGCCGCCGGGCGCCAUGCCUGCAGGUCGACUCUAGAAAACAUG,binding signal,[10],2.85 log2 enrichment (interaction score)
same,binding signal,[11],4.36 log2 enrichment (interaction score)
same,binding signal,[4],3.42 log2 enrichment (interaction score)
GGCUAGAACUAGUGGAUCCCCCGGCGCCCGGCGGCUCGAGCCCGGGUAAGUGUAAAGAGUCUGCAUGCCGCCGGGCGCCAUGCCUGCAGGUCGACUCUAGAAAACAUG,binding signal,[12],2.17 log2 enrichment (interaction score)
GGCUAGAACUAGUGGAUCCCCCGGCGCCCGGCGGCUCGAGCCCGGGUAAGUGUAAAUAGUCUGCAUGCCGCCGGGCGCCAUGCCUGCAGGUCGACUCUAGAAAACAUG,binding signal,[1],3.44 log2 enrichment (interaction score)
same,binding signal,[13],2.58 log2 enrichment (interaction score)
same,binding signal,[14],3.03 log2 enrichment (interaction score)
same,binding signal,[3],2.65 log2 enrichment (interaction score)
same,binding signal,[15],4.83 log2 enrichment (interaction score)
same,binding signal,[7],2.5 log2 enrichment (interaction score)
same,binding signal,[11],1.11 log2 enrichment (interaction score)
same,binding signal,[16],3.62 log2 enrichment (interaction score)
same,binding signal,[4],5.21 log2 enrichment (interaction score)
same,binding signal,[17],2.63 log2 enrichment (interaction score)
GGCUAGAACUAGUGGAUCCCCCGGCGCCCGGCGGCUCGAGCCCGGGUAAGUGUAAAUCGUCUGCAUGCCGCCGGGCGCCAUGCCUGCAGGUCGACUCUAGAAAACAUG,binding signal,[9],4.23 log2 enrichment (interaction score)
GGCUAGAACUAGUGGAUCCCCCGGCGCCCGGCGGCUCGAGCCCGGGUAAGUGUUAAUAGUCUGCAUGCCGCCGGGCGCCAUGCCUGCAGGUCGACUCUAGAAAACAUG,binding signal,[18],2.98 log2 enrichment (interaction score)
GGCUAGAACUAGUGGAUCCCCCGGCGCCCGGCGGCUCGAGCCCGGGUAAGUGUCAAUAGUCUGCAUGCCGCCGGGCGCCAUGCCUGCAGGUCGACUCUAGAAAACAUG,binding signal,[18],3.89 log2 enrichment (interaction score)
same,binding signal,[19],2.24 log2 enrichment (interaction score)
same,binding signal,[20],2.91 log2 enrichment (interaction score)
